Inconclusive results are not listed. Active and inactive are the calls of the source. How the source made its calls: active means hit-call score of the fitted dose curve at least 0.9, where 1 is the maximum; inconclusive means response in the unintended direction; inactive means score below 0.9.

Drawing on PubChem BioAssay AID2284349 (EPA ToxCast), this text covers outcome for 2 compounds.

The assay deals with frog Peroxisome Proliferator-activated Receptor-gamma (PPARg), pparg (gene 397769) (UniProt P37234). Put plainly: ATG_frPPARg_EcoTox2: Attagene TRANS-FACTORIAL EcoTox-2 HepG2 Assay for frog Peroxisome Proliferator-activated Receptor-gamma (PPARg). The method, then: ATG_EcoTox2 is a cell-based, multiplexed assay created by modifying the existing Attagene TRANS-FACTORIAL system to include a panel of nuclear receptors from some or all the following species: human (Homo sapiens), african clawed frog (Xenopus laevis), rainbow trout (Oncorhynchus mykiss), japanese medaka (Oryzias latipes), and zebrafish (Danio rerio). The ECOTOX2-FACTORIAL format uses HepG2, a human liver cell line, with measurements taken at 24 hours after chemical dosing in a 24-well plate. ATG_frPPARg_EcoTox2 is one of 29 assay components calculated in the ATG_EcoTox2 assay. It is designed to make measurements of mRNA induction, a form of inducible reporter, as detected with fluorescence intensity signals by Reverse transcription polymerase chain reaction (RT-PCR) and Capillary electrophoresis technology.The assay endpoint ATG_frPPARg_EcoTox2 was analyzed in the positive analysis fitting direction relative to DMSO as the negative control and baseline of activity. Using a type of inducible reporter, measures of mRNA for gain-of-signal activity can be used to understand the reporter gene at the transcription factor-level as they relate to the gene PPARg. Furthermore, this assay endpoint can be referred to as a primary readout, because this assay has produced multiple assay endpoints where this one serves a reporter gene function. […]
Chain of frog Peroxisome Proliferator-activated Receptor-gamma (PPARg), pparg (gene 397769) (P37234 whole entry, looked up): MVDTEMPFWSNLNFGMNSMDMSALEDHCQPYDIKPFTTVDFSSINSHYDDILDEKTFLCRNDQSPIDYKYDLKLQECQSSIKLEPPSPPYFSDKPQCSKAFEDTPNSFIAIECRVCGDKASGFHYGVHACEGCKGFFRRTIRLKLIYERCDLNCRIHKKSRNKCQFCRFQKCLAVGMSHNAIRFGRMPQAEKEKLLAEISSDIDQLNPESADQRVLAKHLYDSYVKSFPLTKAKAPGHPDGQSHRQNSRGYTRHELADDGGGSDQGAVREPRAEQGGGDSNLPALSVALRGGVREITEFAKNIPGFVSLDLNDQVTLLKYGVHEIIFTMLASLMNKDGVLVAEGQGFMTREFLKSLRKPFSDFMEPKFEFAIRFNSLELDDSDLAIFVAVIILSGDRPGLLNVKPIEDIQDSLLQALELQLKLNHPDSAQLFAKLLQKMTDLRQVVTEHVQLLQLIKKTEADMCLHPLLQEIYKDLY

`O=S(=O)(O)C(F)(F)C(F)(F)C(F)(F)C(F)(F)C(F)(F)C(F)(F)F`: the compound was classed as inactive.
Next, `CCCCOCN(C(=O)CCl)c1c(CC)cccc1CC`: “inactive”.
